From PubChem BioAssay
For some of these results: Measured potencies and affinities stand elsewhere. The source made the active and inactive calls.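 Rule for the calls, unless noted: active = primary screen inhibitor hit that blocks the TRPC4 channel at some tested dose, yielding a dose curve; inactive = the rest.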

Experiments:
[1] = tested on: TRPC4 beta (transient receptor potential cation channel C4), mouse; assay: TRPC4 cation channel opening, retest – cell-based, Fluo4 calcium, HEK293 TRPC4beta/mu-opioid, duplicates, 10 µM, confirmation (AID 2426;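 active = fluorescence ratio normalized to control raised more than 50% in primary screen plus both repeat runs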;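 for activation: percent rise of integrated ratio over buffer wells lacking compound which define 0%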); settings: Fluo4 calcium fluorescence, at 10 µM; hits give high values
[2] = tested on: transient receptor potential cation channel C4 beta (TRPC4), mouse; assay: TRPC4 cation channel opening, second retest – cell-based, second round, Fluo4, HEK293 TRPC4beta/mu-opioid, 1 µM, confirmation (AID 2461;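 active = primary screen active and over 50% activation in each of two duplicate runs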); settings: Fluo4 calcium fluorescence, at 1 µM; hits give high values
[3] = tested on: TRPC4 (transient receptor potential cation channel C4 beta), mouse; assay: potentiation of DAMGO EC20 TRPC4 response – cell-based, second round, Fluo-4, HEK293 TRPC4beta/mu-opioid, 1 µM, confirmation (AID 2554;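 active = primary screen hit whose fluorescence ratio, in both repeats, exceeds the weak agonist control mean by 3 SD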); settings: DAMGO EC20, Fluo-4 calcium flux, at 1 µM; hits give high values
[4] = tested on: TRPC4 beta (transient receptor potential cation channel C4), mouse; assay: potentiation of DAMGO EC20 TRPC4 response – cell-based, Fluo-4, HEK293 TRPC4beta/mu-opioid, confirmation (AID 2555;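 active = primary screen hit whose calcium fluorescence ratio, in both repeats, exceeds the weak agonist control mean by 3 SD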); settings: DAMGO EC20, Fluo-4 calcium flux, at 10 µM; hits give high values
[5] = target: Short transient receptor potential channel 4 (Mus musculus) (UniProt Q9QUQ5); assay: blockers of DAMGO-evoked TRPC4 calcium flux – cell-based, Fluo4, HEK293 TRPC4beta/mu-opioid, confirmation (AID 2636;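 active = calcium signal cut by more than 3 SD below the full-agonist control yet still positive, in both repeats and the earlier primary screen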); settings: at 10 µM; hits give high values
Sequence of Short transient receptor potential channel 4 (Mus musculus) (Q9QUQ5 whole entry, looked up): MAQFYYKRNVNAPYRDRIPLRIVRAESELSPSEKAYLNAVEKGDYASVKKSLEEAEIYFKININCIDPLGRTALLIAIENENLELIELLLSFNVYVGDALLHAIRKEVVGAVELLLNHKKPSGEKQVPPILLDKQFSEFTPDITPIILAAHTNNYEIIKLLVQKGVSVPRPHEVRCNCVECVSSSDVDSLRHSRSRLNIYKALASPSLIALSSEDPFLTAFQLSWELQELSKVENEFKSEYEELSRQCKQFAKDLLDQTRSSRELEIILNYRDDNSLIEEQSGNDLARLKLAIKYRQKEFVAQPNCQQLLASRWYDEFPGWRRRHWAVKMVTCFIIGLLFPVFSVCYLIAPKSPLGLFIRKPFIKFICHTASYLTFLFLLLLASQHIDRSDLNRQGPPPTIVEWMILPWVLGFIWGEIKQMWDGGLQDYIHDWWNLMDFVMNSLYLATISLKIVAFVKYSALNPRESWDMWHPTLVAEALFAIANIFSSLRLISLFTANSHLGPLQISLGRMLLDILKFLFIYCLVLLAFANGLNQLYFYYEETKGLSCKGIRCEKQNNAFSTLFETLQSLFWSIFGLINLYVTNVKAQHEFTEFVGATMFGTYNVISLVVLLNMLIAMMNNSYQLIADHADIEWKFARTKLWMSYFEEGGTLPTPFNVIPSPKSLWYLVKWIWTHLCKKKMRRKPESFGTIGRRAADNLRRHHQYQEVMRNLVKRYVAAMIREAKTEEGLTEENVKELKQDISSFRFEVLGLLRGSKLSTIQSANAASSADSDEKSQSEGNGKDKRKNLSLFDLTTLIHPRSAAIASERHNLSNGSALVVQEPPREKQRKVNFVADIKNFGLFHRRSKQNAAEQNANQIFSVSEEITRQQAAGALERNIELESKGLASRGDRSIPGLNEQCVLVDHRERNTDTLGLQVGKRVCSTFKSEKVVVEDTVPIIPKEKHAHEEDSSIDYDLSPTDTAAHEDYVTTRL

[6] = target: Short transient receptor potential channel 4 (Mus musculus) (UniProt Q9QUQ5); assay: blockers of DAMGO-evoked TRPC4 calcium flux – cell-based, second round, Fluo4, HEK293 TRPC4beta/mu-opioid, 1 µM, confirmation (AID 2637;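 active = calcium signal ratio cut to more than 3 SD under the fully stimulated control mean yet still positive, in both repeats and the primary screen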); settings: at 1 µM; hits give high values
[7] = target: Short transient receptor potential channel 4 (Mus musculus) (UniProt Q9QUQ5); assay: calcium entry via TRPC4 opening agents – cell-based, HEK293 TRPC4/mu-opioid, Fluo-4 calcium, dose response (AID 434937;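 active = primary screen activator hit with a dose response curve and TRPC4 channel activation at any tested dose; inactive = no activation, no dose response, or not a primary hit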)
[8] = target: Short transient receptor potential channel 4 (Mus musculus) (UniProt Q9QUQ5); assay: potentiation of DAMGO-evoked TRPC4 calcium signal – cell-based, HEK293 TRPC4/mu-opioid, Fluo-4 calcium, EC20 DAMGO, dose response (AID 434941;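 active = earlier screen potentiator hit that boosts the TRPC4 ion channel at some dose, with a dose response; inactive = no potentiation, no dose response, or not a prior hit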;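 note: calcium entry triggered by an EC20 dose of DAMGO at the co-expressed mu-opioid receptor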)
[9] = target: Short transient receptor potential channel 4 (Mus musculus) (UniProt Q9QUQ5); assay: block of DAMGO-driven TRPC4 calcium entry – cell-based, HEK293 TRPC4/mu-opioid, Fluo-4 calcium, dose response (AID 434942)
[10] = target: Short transient receptor potential channel 6 (Mus musculus) (UniProt Q61143); assay: TRPC6 blockade by TRPC4 inhibitor hits – cell-based, HEK293, membrane potential dye, duplicate, selectivity assay for TRPC4 inhibitor project, confirmation (AID 434948;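 active = active in primary screen and both duplicates, each dropping signal beyond three positive-control SD with fluorescence still positive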); settings: HEK293 TRPC6, membrane potential dye fluorescence, at 10 µM, stimulated with maximal-effect acetylcholine; hits give high values
Sequence of Short transient receptor potential channel 6 (Mus musculus) (Q61143 whole entry, looked up): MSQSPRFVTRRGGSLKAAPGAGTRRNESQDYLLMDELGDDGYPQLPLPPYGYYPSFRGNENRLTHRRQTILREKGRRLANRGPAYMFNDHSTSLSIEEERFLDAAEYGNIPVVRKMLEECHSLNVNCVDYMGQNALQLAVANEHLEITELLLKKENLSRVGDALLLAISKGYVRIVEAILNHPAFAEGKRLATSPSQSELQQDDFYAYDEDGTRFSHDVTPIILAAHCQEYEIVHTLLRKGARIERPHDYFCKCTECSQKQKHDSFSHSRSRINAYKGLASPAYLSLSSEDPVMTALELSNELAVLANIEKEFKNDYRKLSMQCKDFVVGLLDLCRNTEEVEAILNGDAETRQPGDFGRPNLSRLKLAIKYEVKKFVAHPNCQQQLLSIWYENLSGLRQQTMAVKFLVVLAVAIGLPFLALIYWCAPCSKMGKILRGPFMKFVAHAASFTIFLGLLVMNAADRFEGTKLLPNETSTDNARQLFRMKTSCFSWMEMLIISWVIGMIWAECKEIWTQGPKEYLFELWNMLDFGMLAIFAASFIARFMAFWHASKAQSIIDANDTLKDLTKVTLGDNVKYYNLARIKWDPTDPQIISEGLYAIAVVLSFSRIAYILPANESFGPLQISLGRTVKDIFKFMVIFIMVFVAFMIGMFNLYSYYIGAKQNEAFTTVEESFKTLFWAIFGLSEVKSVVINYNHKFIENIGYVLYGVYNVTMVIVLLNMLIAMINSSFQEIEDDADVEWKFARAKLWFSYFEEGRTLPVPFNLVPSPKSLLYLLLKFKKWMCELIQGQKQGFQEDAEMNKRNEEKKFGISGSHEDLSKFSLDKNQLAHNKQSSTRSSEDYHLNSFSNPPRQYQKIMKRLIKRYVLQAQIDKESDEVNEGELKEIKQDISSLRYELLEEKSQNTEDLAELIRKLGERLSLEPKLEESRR

[11] = target: Short transient receptor potential channel 6 (Mus musculus) (UniProt Q61143); assay: TRPC6 opening by TRPC4 activator hits – cell-based, HEK293, membrane potential dye, duplicate, selectivity assay for TRPC4 activator project, confirmation (AID 434950;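 active = membrane potential signal rise above negative control mean plus 3 SD in both duplicates, also active in the earlier TRPC4 screen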;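 for activation: 0% = buffer only wells and 100% = acetylcholine maximal-effect wells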); settings: HEK293 TRPC6, membrane potential fluorescence, at 10 µM; activation: hits give high values; outcome: activation
[12] = target: Short transient receptor potential channel 6 (Mus musculus) (UniProt Q61143); assay: positive modulators of mouse TRPC6 channel – HEK293 cells, membrane potential dye, duplicate, selectivity assay for TRPC4 potentiator project, confirmation (AID 434952;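 active = compound raising the membrane signal above positive-control mean plus 3 SD in both repeats, and a primary screen hit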); settings: HEK293 TRPC6, membrane potential dye fluorescence, at 10 µM, maximal acetylcholine added after compound; hits give high values
[13] = target: Short transient receptor potential channel 4 (Mus musculus) (UniProt Q9QUQ5); assay: calcium flux activators in TRPC4/5HT1a cells, counter-screen for TRPC4 activator project, cell-based, second counter screen, HEK293 TRPC4/5HT1a, Fluo-4 (AID 434977;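 active = calcium signal rise above buffer-control mean plus 5 SD in both duplicates, and also a hit in the primary screen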;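 for activation: plate controls were assay buffer for no effect and maximal serotonin response for full effect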); settings: Fluo-4 calcium flux, at 10 µM; hits give high values
[14] = serotonin-gated TRPC4 signal block – cell-based, second counter screen, HEK293 TRPC4/5HT1a, Fluo-4, counter-screen for TRPC4 inhibitor project, confirmation (AID 434978;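 active = primary screen active whose calcium signal fell more than 3 SD beyond the full-serotonin control mean in both duplicate plates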;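 for outcome: serotonin given first at submaximal then at maximal dose after compound preincubation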); settings: Fluo-4 calcium flux, at 10 µM, serotonin added to trigger calcium flux; hits give high values
[15] = tested on: TRPC4 (mouse), co-expressed with 5HT1a in HEK293; assay: enhancement of serotonin-evoked TRPC4 response – cell-based, second counter screen, HEK293 TRPC4/5HT1a, Fluo-4, counter-screen for TRPC4 potentiator project, confirmation (AID 434979;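 active = signal rise over 3 SD above mean of control wells given weak agonist, in both repeats and first screen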); settings: Fluo-4 calcium flux, at 10 µM, serotonin added at its EC20 dose; hits give high values
[16] = nonspecific calcium rise without TRPC4 – cell-based, HEK293 mu-opioid receptor line, counter-screen for TRPC4 activator project, confirmation (AID 449723;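 active = hit in primary screen, with calcium signal over 5 SD above buffer well mean in both duplicates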;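 note: counter screen cells carry the mu-opioid receptor alone and lack TRPC4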); settings: HEK293 mu-opioid cells, Fluo-4 calcium fluorescence, at 10 µM; hits give high values
[17] = nonspecific potentiation of DAMGO calcium response – cell-based, HEK293 mu-opioid receptor line, counter-screen for TRPC4 allosteric potentiator project, confirmation (AID 449724;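 active = calcium signal rise more than 3 SD above the low-dose agonist control mean, in both duplicate plates and the primary screen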); settings: HEK293 mu-opioid receptor cells, Fluo-4 calcium flux, at 10 µM, compound added before EC20 DAMGO stimulus; hits give high values

Cc1ccc(C2(CCNC(C)c3cccs3)CCOC(C(C)C)C2)cc1 (stereo not drawn)
active: activation [11] 69%
inactive: outcome [1] | outcome [2] | outcome [3] | outcome [4] | outcome [5] | outcome [6] | outcome [7] | outcome [8] | outcome [9] | outcome [10] | outcome [12] | outcome [13] | outcome [14] | outcome [15] | outcome [16] | outcome [17]

CCOc1cc(N(CC)CC)ccc1/C=C(/C#N)c1nc2ccccc2[nH]1
active: activation [11] 86% | activation [13] 16.9% | activation [16] 31.5%
inactive: outcome [1] | outcome [2] | outcome [3] | outcome [4] | outcome [5] | outcome [6] | outcome [7] | outcome [8] | outcome [9] | outcome [10] | outcome [12] | outcome [14] | outcome [15] | outcome [17]

Cc1cc(C)c(C)c(S(=O)(=O)NCc2ccco2)c1C
active: potentiation [15] 28.1%
inactive: outcome [1] | outcome [2] | outcome [3] | outcome [4] | outcome [5] | outcome [6] | outcome [7] | outcome [8] | outcome [9] | outcome [10] | outcome [11] | outcome [12] | outcome [13] | outcome [14] | outcome [16] | outcome [17]

COc1cc2nc(=S)n3[nH]c(CCn4nc(C)cc4C)nc3c2cc1OC
inactive: outcome [1] | outcome [2] | outcome [3] | outcome [4] | outcome [5] | outcome [6] | outcome [7] | outcome [8] | outcome [9] | outcome [10] | outcome [11] | outcome [12] | outcome [13] | outcome [14] | outcome [15] | outcome [16] | outcome [17]

Cc1cc(Cl)cc(C)c1OCCCCCn1ccnc1
inactive: outcome [2] | outcome [3] | outcome [4] | outcome [5] | outcome [6] | outcome [7] | outcome [8] | outcome [9] | outcome [10] | outcome [12] | outcome [14] | outcome [15] | outcome [16] | outcome [17]
active: activation [1] 88% | activation [11] 47% | activation [13] 34%

CCN(CCCNC(=O)CCCOc1cc(=O)n(C)c2ccccc12)Cc1ccccc1
active: potentiation [15] 16.1%
inactive: outcome [1] | outcome [2] | outcome [3] | outcome [4] | outcome [5] | outcome [6] | outcome [7] | outcome [8] | outcome [9] | outcome [10] | outcome [11] | outcome [12] | outcome [13] | outcome [14] | outcome [16] | outcome [17]

CCOC(=O)CC(NC(=O)c1cc2cc(Br)ccc2oc1=O)c1cccc([N+](=O)[O-])c1 (stereo not drawn)
inactive: outcome [1] | outcome [2] | outcome [3] | outcome [4] | outcome [5] | outcome [6] | outcome [7] | outcome [8] | outcome [9] | outcome [10] | outcome [11] | outcome [12] | outcome [13] | outcome [14] | outcome [16] | outcome [17]
active: potentiation [15] 15.9%

O=C(NCc1cccs1)C12CC3CC(CC(C3)C1)C2
inactive: outcome [1] | outcome [2] | outcome [3] | outcome [4] | outcome [5] | outcome [6] | outcome [7] | outcome [8] | outcome [9] | outcome [10] | outcome [11] | outcome [12] | outcome [13] | outcome [14] | outcome [15] | outcome [16] | outcome [17]

O=C(COC(=O)c1cc2c(s1)CCCCC2)NC1CCS(=O)(=O)C1 (stereo not drawn)
inactive: outcome [1] | outcome [2] | outcome [3] | outcome [4] | outcome [5] | outcome [6] | outcome [7] | outcome [8] | outcome [9] | outcome [10] | outcome [11] | outcome [12] | outcome [13] | outcome [14] | outcome [15] | outcome [16] | outcome [17]

OC(CNCCc1ccc(C(F)(F)F)cc1)COc1ccc2ccccc2c1 (stereo not drawn)
inactive: outcome [1] | outcome [2] | outcome [3] | outcome [4] | outcome [5] | outcome [6] | outcome [7] | outcome [8] | outcome [9] | outcome [10] | outcome [11] | outcome [12] | outcome [13] | outcome [14] | outcome [15] | outcome [16] | outcome [17]

CCOC(=O)C1(CC2CC2)CCN(Cc2cn[nH]c2-c2cccc(F)c2)CC1
inactive: outcome [1] | outcome [2] | outcome [3] | outcome [4] | outcome [5] | outcome [6] | outcome [7] | outcome [8] | outcome [9] | outcome [10] | outcome [11] | outcome [12] | outcome [13] | outcome [14] | outcome [15] | outcome [16] | outcome [17]

CCCCc1ccc(NC(=O)CSc2nnc(C)c(=O)n2N)cc1
inactive: outcome [1] | outcome [2] | outcome [3] | outcome [5] | outcome [6] | outcome [7] | outcome [8] | outcome [9] | outcome [10] | outcome [11] | outcome [12] | outcome [13] | outcome [14] | outcome [16] | outcome [17]
active: potentiation [4] 14% | potentiation [15] 43.5%

O=C(NC1CCN(Cc2ccccc2)CC1)c1cccc(S(=O)(=O)Nc2cc(C(F)(F)F)ccc2Cl)c1
inactive: outcome [1] | outcome [2] | outcome [4] | outcome [5] | outcome [6] | outcome [7] | outcome [8] | outcome [9] | outcome [10] | outcome [11] | outcome [12] | outcome [13] | outcome [14] | outcome [16] | outcome [17]
active: potentiation [3] 13% | potentiation [15] 22.2%

Cc1ccc(-c2csc3ncnc(NCCN4CCOCC4)c23)cc1
inactive: outcome [1] | outcome [2] | outcome [3] | outcome [4] | outcome [6] | outcome [7] | outcome [8] | outcome [9] | outcome [10] | outcome [11] | outcome [12] | outcome [13] | outcome [15] | outcome [16] | outcome [17]
active: inhibition [5] 76% | inhibition [14] 32.6%
